The text below walks through data of PubChem BioAssay (EPA / NIEHS).

Results filed as inconclusive are left out. The source made the active and inactive calls. Rule for the calls: active = hit-call score of the fitted dose curve at least 0.9, where 1 is the maximum; inconclusive = response in the unintended direction; inactive = score below 0.9.

For assay [1], the target named is human Phosphatase and Tensin Homolog (PTEN), PTEN (gene 5728) (UniProt P60484). The experiment in a line: NVS_ENZ_hPTEN: NovaScreen (NVS) Enzymatic Assay for human Phosphatase and Tensin Homolog (PTEN) (AID 2283203). The essentials: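 Cell-free recombinant human PTEN with fluorescent substrate; product separated by electrophoretic mobility shift and read by fluorescence 1 h after dosing. Primary screen in duplicate at 25 uM, actives followed in concentration series versus DMSO.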
Sequence of human Phosphatase and Tensin Homolog (PTEN), PTEN (gene 5728) (P60484 whole entry, looked up): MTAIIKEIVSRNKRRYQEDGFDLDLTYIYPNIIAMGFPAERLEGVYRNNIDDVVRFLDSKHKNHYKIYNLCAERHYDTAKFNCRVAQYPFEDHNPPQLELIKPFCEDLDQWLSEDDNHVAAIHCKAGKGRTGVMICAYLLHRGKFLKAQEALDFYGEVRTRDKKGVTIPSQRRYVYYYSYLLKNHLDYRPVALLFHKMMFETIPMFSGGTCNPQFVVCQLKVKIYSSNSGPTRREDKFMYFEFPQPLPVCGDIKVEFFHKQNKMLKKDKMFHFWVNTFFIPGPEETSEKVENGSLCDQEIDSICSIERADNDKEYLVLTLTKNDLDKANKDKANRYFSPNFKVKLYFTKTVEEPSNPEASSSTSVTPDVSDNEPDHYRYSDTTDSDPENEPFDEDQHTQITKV

The target of assay [2] is human p21 Activated Kinase 4 (PAK4), PAK4 (gene 10298) (UniProt O96013). Put plainly: NVS_ENZ_hPAK4: NovaScreen (NVS) Enzymatic Assay for human p21 Activated Kinase 4 (PAK4) (AID 2283189). The essentials: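 Cell-free recombinant human PAK4 activity assay; fluorescent substrate and product separated by electrophoretic mobility shift, read 1 h after dosing. Initially tested in duplicate at 25 uM, relative to DMSO baseline.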
Sequence of human p21 Activated Kinase 4 (PAK4), PAK4 (gene 10298) (O96013 whole entry, looked up): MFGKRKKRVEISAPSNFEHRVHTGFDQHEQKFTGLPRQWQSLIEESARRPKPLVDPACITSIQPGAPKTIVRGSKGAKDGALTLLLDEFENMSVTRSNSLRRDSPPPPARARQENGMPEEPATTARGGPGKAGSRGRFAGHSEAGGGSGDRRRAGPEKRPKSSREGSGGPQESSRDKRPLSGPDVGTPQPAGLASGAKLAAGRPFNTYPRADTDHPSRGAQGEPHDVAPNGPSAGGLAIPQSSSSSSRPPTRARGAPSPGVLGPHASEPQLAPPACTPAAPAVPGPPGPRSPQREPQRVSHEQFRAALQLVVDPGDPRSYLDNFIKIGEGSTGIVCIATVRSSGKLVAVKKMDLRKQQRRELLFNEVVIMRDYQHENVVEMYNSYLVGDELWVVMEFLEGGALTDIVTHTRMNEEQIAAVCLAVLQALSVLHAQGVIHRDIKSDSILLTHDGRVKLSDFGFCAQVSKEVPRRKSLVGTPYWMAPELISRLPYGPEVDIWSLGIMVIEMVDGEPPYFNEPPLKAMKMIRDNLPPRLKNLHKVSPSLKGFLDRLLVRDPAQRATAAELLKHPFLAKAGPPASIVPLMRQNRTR

Assay [3] has as its system rat Monoamine Oxidase, MAO-A, Peripheral (MAOAP), gene 29253. The experiment in a line: NVS_ENZ_rMAOAP: NovaScreen (NVS) Enzymatic Assay for rat Monoamine Oxidase, MAO-A, Peripheral (MAOAP) (AID 2283237). The essentials: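 Rat liver mitochondrial membranes served as the MAO-A source, with enzyme activity measured by radiometric scintillation counting 1.17 hours after dosing. Loss of signal was fitted against DMSO; primary screen used 25 uM in duplicate, follow-up used concentration series.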

The target of assay [4] is PPP2CA (gene 5515) (UniProt P67775). Put plainly: NVS_ENZ_hPPP2CA: NovaScreen (NVS) Enzymatic Assay for human Protein Phosphatase 2 Aatalytic subunit Alpha (PPP2CA) (AID 2283199). The essentials: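 Recombinant human PPP2CA with fluorescent substrate; product separated from substrate by electrophoretic mobility shift, read 1.33 h after dosing. Duplicate single-point at 25 uM, then singleton concentration-response up to 50 uM; loss of signal versus DMSO.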
Sequence of PPP2CA (gene 5515) (P67775 whole entry, looked up): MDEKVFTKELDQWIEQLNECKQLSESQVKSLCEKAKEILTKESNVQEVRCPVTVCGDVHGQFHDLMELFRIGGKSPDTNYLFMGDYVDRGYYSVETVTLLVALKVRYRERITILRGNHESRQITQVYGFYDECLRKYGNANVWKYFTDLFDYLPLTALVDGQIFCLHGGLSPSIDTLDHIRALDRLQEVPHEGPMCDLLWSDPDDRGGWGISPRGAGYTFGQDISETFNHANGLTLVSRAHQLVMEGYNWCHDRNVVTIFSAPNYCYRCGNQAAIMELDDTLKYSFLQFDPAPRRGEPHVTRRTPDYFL

For assay [5], the target named is rat Monoamine Oxidase, MAO-B, Central (MAOBC), Maob (gene 25750) (UniProt P19643). The experiment in a line: NVS_ENZ_rMAOBC: NovaScreen (NVS) Enzymatic Assay for rat Monoamine Oxidase, MAO-B, Central (MAOBC) (AID 2283238). The essentials:
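Rat brain tissue extract served as the cell-free MAO-B source; enzyme activity was read by scintillation counting 1.17 hours after compound addition. Loss of signal versus DMSO baseline was fitted; primary single-concentration screen at 25 uM, follow-up concentration-response up to 50 uM.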

For assay [6], the target named is Voltage-dependent N-type calcium channel subunit alpha-1B (Rattus norvegicus) (UniProt Q02294). The experiment in a line: NVS_IC_rCaChN: NovaScreen (NVS) Ion Channel Assay for rat Calcium Channel, Type N (CaChN) (AID 2283317).
Assay [7] concerns the target rat Acetylcholinesterase (AChE), Ache (gene 83817) (UniProt P37136). The experiment in a line: NVS_ENZ_rAChE: NovaScreen (NVS) Enzymatic Assay for rat Acetylcholinesterase (AChE) (AID 2283233). The essentials:
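Rat brain membrane acetylcholinesterase activity measured colorimetrically 0.33 h after compound addition, loss of signal relative to DMSO. Primary screen in duplicate at 25 uM; actives re-run as concentration-response with 50 uM top concentration.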

Assay [8] concerns rat Monoamine Oxidase, MAO-A, Central (MAOAC), gene 29253. Put plainly: NVS_ENZ_rMAOAC: NovaScreen (NVS) Enzymatic Assay for rat Monoamine Oxidase, MAO-A, Central (MAOAC) (AID 2283243).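 Note: potency refers to inhibition seen as signal drop below DMSO baseline.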 The essentials: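 Inhibition of rat brain-derived MAO-A was read by scintillation counting after 1.5 h exposure. Compounds screened first at 25 uM in duplicate, then in dose series if active.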

In assay [9] the target is rat Corticotropin Releasing Factor Receptor (CRF), Crhr1 (gene 58959) (UniProt P35353). The experiment in a line: NVS_GPCR_rCRF: NovaScreen (NVS) G Protein-Coupled Receptor Assay for rat Corticotropin Releasing Factor Receptor (CRF) (AID 2283300). The essentials:
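Rat cortical membranes used as receptor source in a radioligand competitive displacement binding assay; scintillation read 2 h after dosing. Primary screen run in duplicate at 25 uM; loss of signal versus DMSO baseline indicates binding.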

The target in assay [10] is rat Oxytocin Receptor (OXT), Oxtr (gene 25342) (UniProt P70536). The experiment in a line: NVS_GPCR_rOXT: NovaScreen (NVS) G Protein-Coupled Receptor Assay for rat Oxytocin Receptor (OXT) (AID 2283330). The essentials: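 Radioligand displacement on rat uterine membranes, 1 h incubation, filter-based scintillation counting. Chemicals were screened in duplicate at 25 uM, and those passing threshold were retested in concentration-response up to 50 uM. Loss of binding was fitted versus DMSO.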
Sequence of rat Oxytocin Receptor (OXT), Oxtr (gene 25342) (P70536 whole entry, looked up): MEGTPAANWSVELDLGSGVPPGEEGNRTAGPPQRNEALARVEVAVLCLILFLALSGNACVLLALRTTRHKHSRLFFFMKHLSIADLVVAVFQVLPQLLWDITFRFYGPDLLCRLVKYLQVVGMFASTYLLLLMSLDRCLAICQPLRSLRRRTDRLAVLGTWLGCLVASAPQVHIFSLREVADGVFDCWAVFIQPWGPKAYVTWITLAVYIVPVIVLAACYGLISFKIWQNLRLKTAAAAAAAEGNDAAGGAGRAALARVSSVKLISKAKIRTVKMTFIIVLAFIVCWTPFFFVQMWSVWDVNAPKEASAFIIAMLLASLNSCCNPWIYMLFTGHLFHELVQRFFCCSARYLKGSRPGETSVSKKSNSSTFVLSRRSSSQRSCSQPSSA

Sequence of rat Monoamine Oxidase, MAO-B, Central (MAOBC), Maob (gene 25750) (P19643 whole entry, looked up): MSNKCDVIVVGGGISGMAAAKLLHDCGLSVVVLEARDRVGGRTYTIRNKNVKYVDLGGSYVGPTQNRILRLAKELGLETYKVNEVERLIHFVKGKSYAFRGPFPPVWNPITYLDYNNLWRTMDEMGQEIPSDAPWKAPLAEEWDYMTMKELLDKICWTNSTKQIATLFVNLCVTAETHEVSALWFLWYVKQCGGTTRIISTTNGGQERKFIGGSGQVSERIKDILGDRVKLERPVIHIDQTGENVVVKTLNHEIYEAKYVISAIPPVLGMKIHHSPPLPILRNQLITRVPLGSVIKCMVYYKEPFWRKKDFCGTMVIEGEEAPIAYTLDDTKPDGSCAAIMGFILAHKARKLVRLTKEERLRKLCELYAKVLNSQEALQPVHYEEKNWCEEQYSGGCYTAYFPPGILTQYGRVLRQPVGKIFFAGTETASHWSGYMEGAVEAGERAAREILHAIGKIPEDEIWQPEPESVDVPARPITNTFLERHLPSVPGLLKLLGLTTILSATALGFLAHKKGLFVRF
Sequence of rat Acetylcholinesterase (AChE), Ache (gene 83817) (P37136 whole entry, looked up): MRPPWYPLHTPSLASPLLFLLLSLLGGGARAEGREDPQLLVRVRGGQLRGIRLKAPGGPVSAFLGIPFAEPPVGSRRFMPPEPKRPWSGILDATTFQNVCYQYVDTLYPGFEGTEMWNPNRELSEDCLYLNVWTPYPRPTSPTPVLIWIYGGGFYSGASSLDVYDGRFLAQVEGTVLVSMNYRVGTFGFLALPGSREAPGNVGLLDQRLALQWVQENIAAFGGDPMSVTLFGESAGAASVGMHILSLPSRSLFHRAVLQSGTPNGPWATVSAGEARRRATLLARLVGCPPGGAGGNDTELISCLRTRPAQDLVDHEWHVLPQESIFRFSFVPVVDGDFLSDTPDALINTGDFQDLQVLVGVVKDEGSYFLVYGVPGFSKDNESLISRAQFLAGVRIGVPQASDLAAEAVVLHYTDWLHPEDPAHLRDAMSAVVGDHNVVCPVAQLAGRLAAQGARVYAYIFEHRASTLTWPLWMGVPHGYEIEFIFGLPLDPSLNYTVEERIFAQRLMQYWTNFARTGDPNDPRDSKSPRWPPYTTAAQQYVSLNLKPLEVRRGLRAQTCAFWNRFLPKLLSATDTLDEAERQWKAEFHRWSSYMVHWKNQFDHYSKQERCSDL
Sequence of rat Corticotropin Releasing Factor Receptor (CRF), Crhr1 (gene 58959) (P35353 whole entry, looked up): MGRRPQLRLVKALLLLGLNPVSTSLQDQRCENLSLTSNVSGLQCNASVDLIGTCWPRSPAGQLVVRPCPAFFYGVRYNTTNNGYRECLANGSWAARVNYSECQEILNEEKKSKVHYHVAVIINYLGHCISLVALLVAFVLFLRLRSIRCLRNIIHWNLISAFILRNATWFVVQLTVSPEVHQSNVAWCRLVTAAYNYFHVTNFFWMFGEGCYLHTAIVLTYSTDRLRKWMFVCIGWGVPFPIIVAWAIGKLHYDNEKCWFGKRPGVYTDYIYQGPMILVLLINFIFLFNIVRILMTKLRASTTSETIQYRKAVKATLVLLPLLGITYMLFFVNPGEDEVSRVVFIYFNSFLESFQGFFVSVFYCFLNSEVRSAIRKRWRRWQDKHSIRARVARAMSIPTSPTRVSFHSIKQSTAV

For `CCc1cccc(CC)c1N(COC)C(=O)CS(=O)(=O)O`, the outcome in assay [1] was inactive. Take `COc1ccc(CCN2CCC(Nc3nc4ccccc4n3Cc3ccc(F)cc3)CC2)cc1`: in assay [1], the outcome was inactive.

`CC(=O)OCC=C(C)CCC=C(C)CCC=C(C)C`: in assay [1], the result was inactive. Turning to `S=c1[nH][nH]c(=S)s1`, the AC50 in assay [1] is 2.47 µM (active). The same measure, in the same setting: as for `CN(C)C(=S)SC(=S)N(C)C`, the figure is 18.9 µM (active). Consider `CCC(=O)O`, for which the molecule was called inactive in assay [1]. As for `C#C[C@]1(O)CC[C@H]2[C@@H]3CCC4=Cc5oncc5C[C@]4(C)[C@H]3CC[C@@]21C`, in [1], the AC50 was 25 µM (active). As to `O=C1OC2(c3ccc(O)cc3Oc3cc(O)ccc32)c2ccccc21`, the result in [1] was inactive. As for `Oc1ccc2c(c1)CCC2`, in assay [1], the AC50 was 1.62 µM (active).

Take `CCCCC/C=C/C=C/C=O`: the AC50 in assay [1] is 25 µM (active). Consider `O=c1c(O)c(-c2ccc(O)c(O)c2)oc2cc(O)cc(O)c12`, for which, in assay [2], the outcome was inactive. Moreover, the AC50 in assay [3] was 17.2 µM (active). For the molecule `N#[N+]c1ccc2c(S(=O)(=O)[O-])cccc2c1O`, the result in assay [1] was inactive. Take `CC(=O)CC(c1ccccc1)c1c(O)c2ccccc2oc1=O` (stereo unspecified): in assay [4], the call was inactive. As for `CC/C=C\C#N`, in assay [1], the result was inactive. In the case of `Cc1ccccc1S(N)(=O)=O`, the result in assay [1] was inactive. With `CCOC(=O)[C@H](C)O`, the molecule was called inactive in assay [1]. `COc1cccc(OC)c1O`: the outcome in assay [1] was inactive. Regarding `CC/C(=C\C(=N/O)C(N)=O)C(C)[N+](=O)[O-]` (stereo unspecified), the molecule was classed as inactive in assay [2] and in assay [6]. Moreover, the AC50 in assay [5] is 37.8 µM (active). Turning to `CCCCCCCCc1ccc(Nc2ccc(CCCCCCCC)cc2)cc1`, the result in assay [1] was inactive.

With `C=C(C)CCCC`, the outcome in [1] was inactive. Regarding `Fc1ccc(Br)cc1`, the outcome in assay [1] was inactive.

On to `OCCCCl`, for which the call in [1] was inactive. For the molecule `Nc1ccc(F)c([N+](=O)[O-])c1`, in assay [1], the outcome was inactive.

`OCCC(O)CO` (stereo unspecified): the AC50 in assay [1] was 14.7 µM (active). Take `CC/C=C\C/C=C\C/C=C\CCCCCCCC(=O)OC`: in assay [1], the concentration at half-maximal activity (AC50) is 9.64 µM (active). Turning to `CCNc1nc(NC(C)(C)C)nc(OC)n1`, the molecule was called inactive in assay [1]. For `CCCCCCCCCCCC[N+](C)(C)C`, the molecule was called inactive in assay [7]. In the case of `CN(CCOc1ccc(CC2SC(=O)NC2=O)cc1)c1ccccn1` (stereo unspecified), the concentration at half-maximal activity (AC50) in [8] was 12.9 µM (active). Regarding `C#CC(O)CCC` (stereo unspecified), in [8], the outcome was inactive. In the case of `C[C@]12CC[C@@H]3c4ccc(O)cc4CC[C@H]3[C@@H]1CCC2=O`, in [9], the outcome was inactive. `CC(=O)OCCC(C)C`: in assay [6], the result was inactive.

As to `C[C@@H]1C[C@H]2[C@@H]3CCC4=CC(=O)C=C[C@]4(C)[C@@]3(F)[C@@H](O)C[C@]2(C)[C@@]1(O)C(=O)COP(=O)(O)O`, in assay [6], the outcome was inactive.

Regarding `CCCN(CCC)c1c([N+](=O)[O-])cc(C(F)(F)F)c(N)c1[N+](=O)[O-]`, in [10], the call was inactive.

What is called AC50 is the concentration at which the activity in the assay is half-maximal.
